# Reference: article PMC7862700, “An all-to-all approach to the identification of sequence-specific readers for epigenetic DNA modifications on cytosine”
# Legend:
# Assay in all cases: DAPPL (digital affinity profiling via proximity ligation, sequencing); 10 mM Tris-HCl pH 7.5, 50 mM NaCl, 1 mM DTT, 4% glycerol, room temperature, 30 min; GST-TFs on glutathione beads, 16-mer random dsDNA library, 0.1% formaldehyde crosslink after washing; high values mean tight binding
# FEV = biological target: T1, FEV (Homo sapiens, UniProt Q99581 1-238); settings: protein: recombinant; tags: N-terminal GST; dsDNA, one strand shown
# T1 sequence: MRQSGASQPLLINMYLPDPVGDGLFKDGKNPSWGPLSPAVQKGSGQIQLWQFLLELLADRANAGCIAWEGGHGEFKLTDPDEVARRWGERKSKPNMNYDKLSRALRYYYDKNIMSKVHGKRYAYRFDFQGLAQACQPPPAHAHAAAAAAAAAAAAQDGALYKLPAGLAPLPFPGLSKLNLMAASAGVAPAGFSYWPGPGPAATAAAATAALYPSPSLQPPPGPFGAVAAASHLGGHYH
# Method in brief: (§1)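 Sequencing on an Illumina NextSeq500 followed washing, crosslinking with 0.1% formaldehyde, proximity ligation (BsaI/T4 ligase, 1 h, 37 °C) and PCR amplification of pools that had been incubated for 30 min at room temperature with 200 nmole of a random double-stranded 16-mer DNA library in Tris/NaCl/DTT/glycerol buffer. Each pool held DNA-barcoded human transcription factors, expressed in yeast as GST fusions and captured on glutathione beads, plus a tag-only sample. Binding signal is a hexamer's read frequency for a factor divided by its frequency in the tag-only sample.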
# ETV5 = ETV5 (Homo sapiens, UniProt P41161 1-510); settings: protein: recombinant; tags: N-terminal GST; dsDNA, one strand shown
# Chain of ETV5 (P41161 whole entry): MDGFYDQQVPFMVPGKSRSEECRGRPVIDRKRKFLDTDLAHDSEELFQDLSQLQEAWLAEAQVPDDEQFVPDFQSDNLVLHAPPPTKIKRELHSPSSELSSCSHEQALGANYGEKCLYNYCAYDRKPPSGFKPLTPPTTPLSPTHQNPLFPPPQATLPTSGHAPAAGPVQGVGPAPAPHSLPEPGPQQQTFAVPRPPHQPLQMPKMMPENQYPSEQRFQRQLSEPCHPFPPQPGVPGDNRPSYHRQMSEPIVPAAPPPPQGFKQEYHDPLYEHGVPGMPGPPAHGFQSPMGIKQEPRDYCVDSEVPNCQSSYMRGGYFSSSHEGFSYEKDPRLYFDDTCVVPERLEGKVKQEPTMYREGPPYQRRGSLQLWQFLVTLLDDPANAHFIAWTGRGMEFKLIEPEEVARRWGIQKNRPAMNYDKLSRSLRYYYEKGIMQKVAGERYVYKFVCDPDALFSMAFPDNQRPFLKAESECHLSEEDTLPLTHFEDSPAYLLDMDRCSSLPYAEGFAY
# Method in brief: as §1
# HSF1 = HSF1 (Homo sapiens, UniProt Q00613 1-529); settings: protein: recombinant; tags: N-terminal GST; chain copies: 3; dsDNA, one strand shown
# Chain of HSF1 (Q00613 whole entry): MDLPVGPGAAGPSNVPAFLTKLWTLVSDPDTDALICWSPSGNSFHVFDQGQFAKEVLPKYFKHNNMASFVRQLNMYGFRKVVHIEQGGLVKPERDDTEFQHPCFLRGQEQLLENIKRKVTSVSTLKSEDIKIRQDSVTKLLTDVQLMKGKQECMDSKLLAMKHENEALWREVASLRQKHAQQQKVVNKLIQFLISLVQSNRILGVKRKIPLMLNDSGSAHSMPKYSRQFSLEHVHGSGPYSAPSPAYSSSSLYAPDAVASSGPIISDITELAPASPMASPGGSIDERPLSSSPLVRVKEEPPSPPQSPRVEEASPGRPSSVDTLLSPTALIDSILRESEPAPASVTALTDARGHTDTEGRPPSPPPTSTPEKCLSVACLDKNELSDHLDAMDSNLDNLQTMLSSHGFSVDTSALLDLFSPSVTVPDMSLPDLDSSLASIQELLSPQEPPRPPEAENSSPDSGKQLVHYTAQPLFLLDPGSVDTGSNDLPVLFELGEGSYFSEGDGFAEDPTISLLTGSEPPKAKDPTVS
# Method in brief: as §1
# SPIC = biological target: T2, SPIC (Homo sapiens, UniProt Q8N5J4 1-248); settings: protein: recombinant; tags: N-terminal GST; dsDNA, one strand shown
# T2 sequence: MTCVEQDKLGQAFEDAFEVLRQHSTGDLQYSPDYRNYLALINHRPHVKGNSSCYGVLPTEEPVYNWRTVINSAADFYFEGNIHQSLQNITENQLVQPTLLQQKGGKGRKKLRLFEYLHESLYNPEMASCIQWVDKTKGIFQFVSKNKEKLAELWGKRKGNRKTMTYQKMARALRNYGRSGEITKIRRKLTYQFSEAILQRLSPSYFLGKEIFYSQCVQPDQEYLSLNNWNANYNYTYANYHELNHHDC
# Method in brief: as §1
# ELF4 = ELF4 (Homo sapiens, UniProt Q99607 1-663); settings: protein: recombinant; tags: N-terminal GST; dsDNA, one strand shown
# Chain of ELF4 (Q99607 whole entry): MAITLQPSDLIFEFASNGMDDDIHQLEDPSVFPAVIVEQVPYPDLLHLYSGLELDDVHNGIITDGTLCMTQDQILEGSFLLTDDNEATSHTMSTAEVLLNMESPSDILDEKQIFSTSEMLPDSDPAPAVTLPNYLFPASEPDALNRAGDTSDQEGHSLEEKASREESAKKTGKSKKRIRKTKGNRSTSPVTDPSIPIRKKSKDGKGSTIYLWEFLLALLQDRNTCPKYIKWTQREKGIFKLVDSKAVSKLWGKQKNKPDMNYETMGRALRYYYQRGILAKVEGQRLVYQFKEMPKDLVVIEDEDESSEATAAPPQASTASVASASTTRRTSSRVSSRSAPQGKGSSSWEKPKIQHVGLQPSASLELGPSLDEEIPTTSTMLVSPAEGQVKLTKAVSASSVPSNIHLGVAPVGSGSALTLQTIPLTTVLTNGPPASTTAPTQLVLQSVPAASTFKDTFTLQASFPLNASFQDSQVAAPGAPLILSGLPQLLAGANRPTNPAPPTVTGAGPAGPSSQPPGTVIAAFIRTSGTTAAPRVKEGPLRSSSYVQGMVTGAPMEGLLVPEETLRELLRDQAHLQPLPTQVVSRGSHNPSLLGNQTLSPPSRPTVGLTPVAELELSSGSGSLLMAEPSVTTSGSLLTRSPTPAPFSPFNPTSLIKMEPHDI
# Method in brief: as §1
# ELK4 = biological target: T3, ELK4 (Homo sapiens, UniProt P28324-2 1-405); settings: protein: recombinant; tags: N-terminal GST; dsDNA, one strand shown
# T3 sequence: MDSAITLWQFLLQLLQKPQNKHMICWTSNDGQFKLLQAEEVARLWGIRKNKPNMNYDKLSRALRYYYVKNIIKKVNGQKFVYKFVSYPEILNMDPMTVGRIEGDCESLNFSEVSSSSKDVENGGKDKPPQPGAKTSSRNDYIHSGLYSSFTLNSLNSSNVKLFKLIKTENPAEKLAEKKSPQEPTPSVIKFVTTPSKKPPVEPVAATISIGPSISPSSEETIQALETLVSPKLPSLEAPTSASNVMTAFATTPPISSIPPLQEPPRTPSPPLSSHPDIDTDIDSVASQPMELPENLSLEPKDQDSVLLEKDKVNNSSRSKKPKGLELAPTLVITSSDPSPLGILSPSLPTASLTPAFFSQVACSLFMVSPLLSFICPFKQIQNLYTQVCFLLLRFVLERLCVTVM
# Method in brief: as §1
# ETV2 = biological target: T4, ETV2 (Homo sapiens, UniProt O00321 1-342); settings: protein: recombinant; tags: N-terminal GST; dsDNA, one strand shown
# T4 sequence: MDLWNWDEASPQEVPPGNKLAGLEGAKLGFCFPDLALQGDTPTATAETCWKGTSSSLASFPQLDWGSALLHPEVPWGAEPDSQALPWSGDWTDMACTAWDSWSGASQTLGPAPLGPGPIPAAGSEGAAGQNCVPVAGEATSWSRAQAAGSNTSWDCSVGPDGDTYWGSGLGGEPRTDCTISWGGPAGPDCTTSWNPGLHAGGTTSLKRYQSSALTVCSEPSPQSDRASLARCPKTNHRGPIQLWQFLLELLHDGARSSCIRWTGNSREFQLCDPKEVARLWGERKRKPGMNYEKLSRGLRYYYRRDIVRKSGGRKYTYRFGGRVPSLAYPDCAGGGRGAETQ
# Method in brief: as §1
# ELF3 = biological target: T5, ELF3 (Homo sapiens, UniProt P78545 1-371); settings: protein: recombinant; tags: N-terminal GST; dsDNA, one strand shown
# T5 sequence: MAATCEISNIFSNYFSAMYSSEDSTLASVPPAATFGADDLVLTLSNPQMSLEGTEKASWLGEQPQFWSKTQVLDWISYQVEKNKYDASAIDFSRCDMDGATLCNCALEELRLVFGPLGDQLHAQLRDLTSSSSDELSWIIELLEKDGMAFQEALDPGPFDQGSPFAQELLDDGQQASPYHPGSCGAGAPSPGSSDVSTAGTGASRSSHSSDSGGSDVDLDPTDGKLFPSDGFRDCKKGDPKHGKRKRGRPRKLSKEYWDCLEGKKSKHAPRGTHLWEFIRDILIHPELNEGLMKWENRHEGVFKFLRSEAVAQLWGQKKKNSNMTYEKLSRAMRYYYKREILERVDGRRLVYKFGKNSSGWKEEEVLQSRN
# Method in brief: as §1
# CRX = CRX (Homo sapiens, UniProt O43186 1-299); settings: protein: recombinant; tags: N-terminal GST; dsDNA, one strand shown
# Chain of CRX (O43186 whole entry): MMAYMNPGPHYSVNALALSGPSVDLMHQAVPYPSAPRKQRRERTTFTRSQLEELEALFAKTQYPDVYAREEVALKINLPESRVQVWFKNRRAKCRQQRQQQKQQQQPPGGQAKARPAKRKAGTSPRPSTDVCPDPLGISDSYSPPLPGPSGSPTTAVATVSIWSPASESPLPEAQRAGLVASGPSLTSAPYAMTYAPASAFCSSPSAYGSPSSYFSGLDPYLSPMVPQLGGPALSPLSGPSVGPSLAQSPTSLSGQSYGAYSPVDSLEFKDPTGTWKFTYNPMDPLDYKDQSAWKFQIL
# Method in brief: as §1
# ETV1 = ETV1 (Homo sapiens, UniProt P50549 1-477); settings: protein: recombinant; tags: N-terminal GST; dsDNA, one strand shown
# Chain of ETV1 (P50549 whole entry): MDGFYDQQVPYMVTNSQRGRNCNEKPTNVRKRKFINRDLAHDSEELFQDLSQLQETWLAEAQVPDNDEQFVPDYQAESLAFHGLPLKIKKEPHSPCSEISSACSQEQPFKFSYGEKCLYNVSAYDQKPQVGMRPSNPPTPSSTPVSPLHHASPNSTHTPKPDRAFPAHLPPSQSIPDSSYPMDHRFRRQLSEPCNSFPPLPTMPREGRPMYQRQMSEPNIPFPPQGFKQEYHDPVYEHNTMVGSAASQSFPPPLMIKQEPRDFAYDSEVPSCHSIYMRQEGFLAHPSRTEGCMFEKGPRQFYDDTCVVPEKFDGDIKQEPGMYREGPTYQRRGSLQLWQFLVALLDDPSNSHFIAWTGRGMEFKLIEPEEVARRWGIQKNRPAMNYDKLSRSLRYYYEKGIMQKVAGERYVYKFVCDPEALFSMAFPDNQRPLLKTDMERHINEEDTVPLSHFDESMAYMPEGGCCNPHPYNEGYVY
# Method in brief: as §1
# ERF = biological target: T6, ERF (Homo sapiens, UniProt P50548 1-548); settings: protein: recombinant; tags: N-terminal GST; dsDNA, one strand shown
# T6 sequence: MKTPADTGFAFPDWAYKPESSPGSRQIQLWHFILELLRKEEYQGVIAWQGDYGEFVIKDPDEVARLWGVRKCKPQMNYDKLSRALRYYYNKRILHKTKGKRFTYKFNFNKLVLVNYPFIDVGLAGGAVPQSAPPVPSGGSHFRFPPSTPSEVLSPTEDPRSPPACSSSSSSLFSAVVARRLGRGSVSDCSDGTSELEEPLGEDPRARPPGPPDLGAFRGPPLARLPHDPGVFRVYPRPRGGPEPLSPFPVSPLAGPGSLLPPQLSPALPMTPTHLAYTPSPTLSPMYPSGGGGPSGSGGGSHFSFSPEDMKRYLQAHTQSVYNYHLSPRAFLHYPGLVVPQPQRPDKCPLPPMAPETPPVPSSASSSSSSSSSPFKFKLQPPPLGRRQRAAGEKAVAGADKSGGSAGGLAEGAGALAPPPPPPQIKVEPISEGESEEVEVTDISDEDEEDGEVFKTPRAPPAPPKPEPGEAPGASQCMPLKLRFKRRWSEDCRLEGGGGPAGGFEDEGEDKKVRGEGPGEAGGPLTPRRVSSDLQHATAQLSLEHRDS
# Method in brief: as §1
# ETV3L = biological target: T7, ETV3L (Homo sapiens, UniProt Q6ZN32 1-361); settings: protein: recombinant; tags: N-terminal GST; dsDNA, one strand shown
# T7 sequence: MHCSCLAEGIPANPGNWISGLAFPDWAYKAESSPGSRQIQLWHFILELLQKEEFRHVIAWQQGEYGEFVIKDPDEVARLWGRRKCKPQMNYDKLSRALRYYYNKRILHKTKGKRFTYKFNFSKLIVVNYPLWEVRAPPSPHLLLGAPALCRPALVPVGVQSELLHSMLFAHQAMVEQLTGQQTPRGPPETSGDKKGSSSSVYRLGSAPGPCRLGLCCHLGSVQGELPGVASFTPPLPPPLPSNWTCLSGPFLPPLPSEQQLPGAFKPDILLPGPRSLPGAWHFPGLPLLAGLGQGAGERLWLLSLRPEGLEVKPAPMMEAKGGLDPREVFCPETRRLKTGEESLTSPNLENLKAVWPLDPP
# Method in brief: as §1
# ETS2 = biological target: T8, ETS2 (Homo sapiens, UniProt P15036 1-469); settings: protein: recombinant; tags: N-terminal GST; dsDNA, one strand shown
# T8 sequence: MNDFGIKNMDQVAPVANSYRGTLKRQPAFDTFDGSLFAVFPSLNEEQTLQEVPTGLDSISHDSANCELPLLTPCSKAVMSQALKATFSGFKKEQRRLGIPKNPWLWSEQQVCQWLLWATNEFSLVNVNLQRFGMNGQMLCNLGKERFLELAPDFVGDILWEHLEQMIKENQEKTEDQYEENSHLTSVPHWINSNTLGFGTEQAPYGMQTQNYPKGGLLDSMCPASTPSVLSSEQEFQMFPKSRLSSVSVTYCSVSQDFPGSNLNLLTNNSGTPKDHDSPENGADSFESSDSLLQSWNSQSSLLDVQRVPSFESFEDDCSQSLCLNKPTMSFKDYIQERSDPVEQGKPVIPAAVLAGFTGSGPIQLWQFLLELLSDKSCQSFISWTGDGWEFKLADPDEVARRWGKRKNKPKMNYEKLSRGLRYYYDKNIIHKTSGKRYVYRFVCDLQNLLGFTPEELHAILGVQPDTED
# Method in brief: as §1
# SPDEF = biological target: T9, SPDEF (Homo sapiens, UniProt O95238 1-335); settings: protein: recombinant; tags: N-terminal GST; dsDNA, one strand shown
# T9 sequence: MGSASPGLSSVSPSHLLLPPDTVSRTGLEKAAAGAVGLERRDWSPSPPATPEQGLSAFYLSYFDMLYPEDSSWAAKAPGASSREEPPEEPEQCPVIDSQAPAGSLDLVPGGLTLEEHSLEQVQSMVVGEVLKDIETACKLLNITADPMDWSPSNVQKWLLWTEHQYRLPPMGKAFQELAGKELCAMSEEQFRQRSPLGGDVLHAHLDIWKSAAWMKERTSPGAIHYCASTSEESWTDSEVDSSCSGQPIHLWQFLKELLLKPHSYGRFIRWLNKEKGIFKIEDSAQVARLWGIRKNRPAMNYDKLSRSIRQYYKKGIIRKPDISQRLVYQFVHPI
# Method in brief: as §1
# ETV7 = biological target: T10, ETV7 (Homo sapiens, UniProt Q9Y603 1-341); settings: protein: recombinant; tags: N-terminal GST; dsDNA, one strand shown
# T10 sequence: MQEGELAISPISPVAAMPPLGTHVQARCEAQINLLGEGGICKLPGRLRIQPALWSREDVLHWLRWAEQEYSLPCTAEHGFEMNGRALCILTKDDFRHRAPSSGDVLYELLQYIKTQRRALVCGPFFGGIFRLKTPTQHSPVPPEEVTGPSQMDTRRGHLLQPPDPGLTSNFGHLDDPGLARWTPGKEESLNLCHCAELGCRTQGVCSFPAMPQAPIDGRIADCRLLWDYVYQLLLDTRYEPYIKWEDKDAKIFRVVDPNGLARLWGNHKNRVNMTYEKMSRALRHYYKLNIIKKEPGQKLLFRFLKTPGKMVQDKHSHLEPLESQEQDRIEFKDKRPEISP
# Method in brief: as §1
# ELF5 = biological target: T11, ELF5 (Homo sapiens, UniProt Q9UKW6-2 1-255); settings: protein: recombinant; tags: N-terminal GST; dsDNA, one strand shown
# T11 sequence: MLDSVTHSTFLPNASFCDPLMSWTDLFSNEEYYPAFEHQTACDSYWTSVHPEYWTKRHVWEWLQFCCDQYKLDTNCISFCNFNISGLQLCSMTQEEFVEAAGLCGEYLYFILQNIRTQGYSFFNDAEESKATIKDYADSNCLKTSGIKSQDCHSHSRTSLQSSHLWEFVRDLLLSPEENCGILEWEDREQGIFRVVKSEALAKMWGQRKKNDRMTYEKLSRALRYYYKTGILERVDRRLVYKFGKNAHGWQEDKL
# Method in brief: as §1
# ETV3 = biological target: T12, ETV3 (Homo sapiens, UniProt P41162-2 1-143); settings: protein: recombinant; tags: N-terminal GST; dsDNA, one strand shown
# T12 sequence: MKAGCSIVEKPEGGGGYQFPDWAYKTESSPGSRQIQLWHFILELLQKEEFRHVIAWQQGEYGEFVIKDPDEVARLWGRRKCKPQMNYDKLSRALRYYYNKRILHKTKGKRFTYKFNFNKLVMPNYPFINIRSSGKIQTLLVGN
# Method in brief: as §1
# ETV6 = ETV6 (Homo sapiens, UniProt P41212 1-452); settings: protein: recombinant; tags: N-terminal GST; dsDNA, one strand shown
# Chain of ETV6 (P41212 whole entry): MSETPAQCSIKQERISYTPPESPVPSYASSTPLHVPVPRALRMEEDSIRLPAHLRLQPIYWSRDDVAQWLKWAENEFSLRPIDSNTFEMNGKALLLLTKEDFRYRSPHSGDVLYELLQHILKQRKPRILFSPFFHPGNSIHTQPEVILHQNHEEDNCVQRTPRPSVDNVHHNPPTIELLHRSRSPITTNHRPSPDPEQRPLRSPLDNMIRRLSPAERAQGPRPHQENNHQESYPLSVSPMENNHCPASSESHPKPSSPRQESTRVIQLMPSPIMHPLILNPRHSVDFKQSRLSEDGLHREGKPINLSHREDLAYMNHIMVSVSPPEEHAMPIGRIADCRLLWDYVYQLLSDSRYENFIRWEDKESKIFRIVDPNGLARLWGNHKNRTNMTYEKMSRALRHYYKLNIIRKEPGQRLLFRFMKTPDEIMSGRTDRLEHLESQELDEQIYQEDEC
# Method in brief: as §1
sequence,measurement,setting,value
TGCTCA,binding signal,FEV,"1.39 fold enrichment (6-mer frequency, TF over GST control)"
same,binding signal,ETV5,"1.4 fold enrichment (6-mer frequency, TF over GST control)"
same,binding signal,HSF1,"1.12 fold enrichment (6-mer frequency, TF over GST control)"
same,binding signal,SPIC,"1.65 fold enrichment (6-mer frequency, TF over GST control)"
same,binding signal,ELF4,"1.28 fold enrichment (6-mer frequency, TF over GST control)"
same,binding signal,ELK4,"1.24 fold enrichment (6-mer frequency, TF over GST control)"
same,binding signal,ETV2,"1.42 fold enrichment (6-mer frequency, TF over GST control)"
same,binding signal,ELF3,"1.31 fold enrichment (6-mer frequency, TF over GST control)"
same,binding signal,CRX,"1.28 fold enrichment (6-mer frequency, TF over GST control)"
same,binding signal,ETV1,"1.34 fold enrichment (6-mer frequency, TF over GST control)"
same,binding signal,ERF,"1.5 fold enrichment (6-mer frequency, TF over GST control)"
same,binding signal,ETV3L,"1.31 fold enrichment (6-mer frequency, TF over GST control)"
same,binding signal,ETS2,"1.36 fold enrichment (6-mer frequency, TF over GST control)"
same,binding signal,SPDEF,"1.28 fold enrichment (6-mer frequency, TF over GST control)"
same,binding signal,ETV7,"1.54 fold enrichment (6-mer frequency, TF over GST control)"
same,binding signal,ELF5,"1.38 fold enrichment (6-mer frequency, TF over GST control)"
same,binding signal,ETV3,"1.24 fold enrichment (6-mer frequency, TF over GST control)"
same,binding signal,ETV6,"1.28 fold enrichment (6-mer frequency, TF over GST control)"
